Source: PubChem BioAssay
RGS7-Gao reg: modulates binding of RGS7 to human Galphao; P09471; Multiplexed bead flow cytometry; actives lie on both sides; binding response (% of control), % at 10 µM; 220,000 compounds, 0.35% hits; in the data active means binding response below about 49% or above about 150%; inconclusive means no clear call, values can overlap the other calls; inactive means in between;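 further: fluorescent Galphao held in activated GDP-AlF4 state binding bead-coupled RGS7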
Target sequence (P09471 whole entry, looked up): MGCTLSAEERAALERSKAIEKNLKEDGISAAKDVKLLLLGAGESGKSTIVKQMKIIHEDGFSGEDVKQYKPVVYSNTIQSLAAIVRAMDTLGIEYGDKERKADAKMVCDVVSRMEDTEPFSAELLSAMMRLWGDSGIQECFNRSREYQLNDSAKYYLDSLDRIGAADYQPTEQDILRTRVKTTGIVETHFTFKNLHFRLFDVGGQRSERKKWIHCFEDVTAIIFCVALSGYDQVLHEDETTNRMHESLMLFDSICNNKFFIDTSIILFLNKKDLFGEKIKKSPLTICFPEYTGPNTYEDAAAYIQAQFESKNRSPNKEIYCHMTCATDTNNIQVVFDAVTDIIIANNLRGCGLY
RGS8-Gao reg: modulates binding of RGS8 to human Galphao; P09471; response (percent of control binding), % at 10 µM; multiplexed bead flow cytometry; actives lie on both sides; 220,000 compounds, 0.34% hits; in the data active means response below about 60% or above about 140%; inactive means in between;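 further: Galphao activated as the GDP aluminium fluoride complex binding bead-coupled RGS8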
GSH bead fluor: compound fluoresces at 488/530 nm on GSH beads. GSH beads flow cytometry, compound fluorescence 488/530 nm; active compounds read high. fluorescence (KMESF) at 10 µM. 190,000 compounds, 0.25% hits. AID 1776; in the data active means fluorescence above about 89;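 further: glutathione beads carrying GST-tagged Bcl family fusion proteins plus one bare bead set; values are compound well signal with DMSO vehicle wells as background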
Avidin bead fluor: compound fluoresces at 488/530 nm on avidin beads; compound fluorescence 488/530 nm, flow cytometry; active compounds read high; fluorescence (KMESF) at 10 µM; 220,000 compounds, 0.38% hits; in the data active means fluorescence above about 47
RGS4-Gao reg: human RGS4-Galphao interaction regulation. binding response (% of control), % at 10 µM. 220,000 compounds, 0.33% hits. Multiplexed bead flow cytometry, RGS4-Galphao binding; actives lie on both sides. P09471; in the data active means binding response below about 49% or above about 150%; inactive means in between;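 further: fluorescent Galphao activated with aluminum fluoride binding bead-coupled RGS4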
RGS16-Gao HTS: RGS16-Galphao interaction regulator (human); 220,000 compounds, 0.38% hits; binding response (% of control), % at 10 µM; bead-based flow cytometry RGS16-Galphao binding, fluorescence; actives lie on both sides; O15492+P09471;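 further: Galphao activated by GDP with aluminum fluoride before binding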
RGS-Gao: regulators of human RGS4-Galphao interaction. shares compounds with RGS16-Gao HTS. multiplexed bead flow cytometry, RGS–Galpha-o binding. RGS4–Galpha-o binding response, % at 10 µM. 1,600 compounds, 99% hits;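 further: fluorescently labeled Galpha-o bound to GDP with aluminium fluoride binding biotinylated RGS beads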
Avidin counter: interferes with biotinylated probe binding to avidin beads | shares compounds with RGS16-Gao HTS | streptavidin beads, fluorescein-biotin binding, flow cytometry | inhibition, % at 10 µM | 1,700 tested, under 10 active | AID 1783;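 active means inhibition above 50%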;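 further: median green fluorescence of gated singlet beads compared with DMSO control wells; 0% = DMSO wells and 100% = complete loss of bead fluorescence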
RGS8-Gao single: RGS8-Galphao interaction regulation, single point confirmation | binding response (% of control), % at 10 µM | shares compounds with RGS16-Gao HTS | bead-based flow cytometry RGS8-Galphao binding, fluorescence; actives lie on both sides | AID 1836 | 1,700 compounds, 3% hits; in the data active means binding response below about 72% or above about 130%; inactive means in between;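 further: Galphao activated as GDP AlF4 complex before binding bead RGS8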
RGS7-Gao single: confirmation of regulators of human RGS7-Galphao interaction; shares compounds with RGS16-Gao HTS; bead-based flow cytometry RGS7-Galphao binding; actives lie on both sides; response (percent of control binding), % at 10 µM; 1,700 compounds, 7.8% hits; in the data active means response below about 75% or above about 130%; inactive means in between;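 further: fluorescent Galphao activated with GDP and aluminum fluoride binding bead-coupled RGS7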
RGS16-Gao conf: confirmation of regulators of human RGS16-Galphao interaction. response (% of control binding), % at 10 µM. shares compounds with RGS16-Gao HTS. 1,700 compounds, 4% hits. AID 1838. bead-based flow cytometry, RGS16-Galphao binding; actives lie on both sides; in the data active means response below about 74% or above about 130%; inactive means in between;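 further: Galphao activated as the GDP aluminium fluoride complex binding bead-coupled RGS16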
RGS4-Gao confirm: confirmation of regulators of human RGS4-Galphao interaction. shares compounds with RGS16-Gao HTS. RGS4-Galphao binding, multiplexed bead flow cytometry; actives lie on both sides. binding response (% of control), % at 10 µM. 1,700 compounds, 4% hits; in the data active means binding response below about 74% or above about 130%; inactive means in between
RGS19-Gao conf: confirmation of regulators of human RGS19-Galphao interaction. shares compounds with RGS16-Gao HTS. bead-based flow cytometry RGS19-Galphao binding; actives lie on both sides. response (percent of control binding), % at 10 µM. 1,700 compounds, 5% hits; in the data active means response below about 50% or above about 160%; inactive means in between;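 further: 100% = no compound control and 0% = blank background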
* hit, by the source's call; i = inactive; ? = inconclusive; . = no result given; [ ] = remark or other dose. Most compounds without a hit are left out; they make up all but 1.2% or so of the library. Unless noted, how the calls were made is not given here.

SMILES	RGS7-Gao reg	RGS8-Gao reg	GSH bead fluor	Avidin bead fluor	RGS4-Gao reg	RGS16-Gao HTS	Avidin counter	RGS8-Gao single	RGS7-Gao single	RGS16-Gao conf	RGS4-Gao confirm	RGS19-Gao conf	others
Cc1ccc(CN2CCN(Cc3cccn3-c3nccs3)CC2CCO)cc1 (configuration not stated)	100	101	11	10	103	103	.	.	.	.	.	.
O=C(NC(=S)Nc1nc2ccccc2s1)c1cccs1	105	103	6	14	107	109	.	.	.	.	.	.
Cn1c(=O)c2c(ncn2CC(=O)Nc2ccccc2Sc2ccccc2)n(C)c1=O	102	101	15	14	105	104	.	.	.	.	.	.
COc1ccc2c(c1OC)C(=O)OC2Nc1ncc(Br)cc1Br (configuration not stated)	112	125	46	5	124	188*[activator]	0	100	102	100	100	100	RGS-Gao=124*
COc1cccc(CN2CCN(c3nc4nonc4nc3NC3CC3)CC2)c1	102	103	21	10	102	105	.	.	.	.	.	.
CC1=C(C(=O)Nc2ccc(C)cc2)C(c2cccs2)NC(=S)N1 (configuration not stated)	46*	67	15	7	54	49	-2	110	105	112	104	118	RGS-Gao=54*
O=C(C/C=N\OCc1ccc([N+](=O)[O-])cc1)Nc1ccc(Br)cc1	157*[activator]	101	18	38	106	101	-1	96	95	92	96	85	RGS-Gao=106*
CC(C)CCOc1ccc(/C=C2\CCn3c2nc2cc(C(=O)O)ccc2c3=O)cc1	?	103	16	12	103	102	.	.	.	.	.	.
O=C(CNC(=O)/C(=C\c1ccc(F)cc1)NC(=O)c1ccccc1)OCc1ccccc1	172*[activator]	103	15	199*	125	107	.	.	.	.	.	.	RGS-Gao=125*
Nc1cccc(S(=O)(=O)NC2=NCCC2)c1	114	149*[activator]	66	10	119	393	.	.	.	.	.	.	RGS-Gao=119*
COc1ccc(N2CCN(C(c3cc4cc(C)ccc4[nH]c3=O)c3nnnn3Cc3ccccc3)CC2)cc1 (configuration not stated)	.	.	40	.	.	.	2	99	100	98	100	98
Cc1cc(N)ccc1-n1c(C)ccc1C	98	98	10	28	101	98	.	.	.	.	.	.
Cc1ccc(NC(=S)N2CCC(C(N)=O)(N3CCCCC3)CC2)c(C)c1	99	101	27	11	99	97	.	.	.	.	.	.
COc1ccc(C(=O)CCC(=O)Nc2cccnc2)cc1	2.6*	6.2*	9	0	0.8*	-5.4*	-1	101	98	102	99	101
COc1cc(O)oc1C=Nc1ccc(C(=O)O)cc1	?	104	11	11	101	106	.	.	.	.	.	.
CC(C(=O)N1CCOCC1)n1cc([N+](=O)[O-])cn1 (configuration not stated)	95	100	19	6	101	102	.	.	.	.	.	.
